D1 ag: activates the human D1 dopamine receptor; activation, % at 2 µM; HEK293 T-REx D1 cells, calcium flux, agonist mode; 360,000 compounds, 1% hits; AID 504660; P21728; in the data active = activation above about 30%; also: 0% is about no effect
Target sequence (P21728 whole entry, looked up): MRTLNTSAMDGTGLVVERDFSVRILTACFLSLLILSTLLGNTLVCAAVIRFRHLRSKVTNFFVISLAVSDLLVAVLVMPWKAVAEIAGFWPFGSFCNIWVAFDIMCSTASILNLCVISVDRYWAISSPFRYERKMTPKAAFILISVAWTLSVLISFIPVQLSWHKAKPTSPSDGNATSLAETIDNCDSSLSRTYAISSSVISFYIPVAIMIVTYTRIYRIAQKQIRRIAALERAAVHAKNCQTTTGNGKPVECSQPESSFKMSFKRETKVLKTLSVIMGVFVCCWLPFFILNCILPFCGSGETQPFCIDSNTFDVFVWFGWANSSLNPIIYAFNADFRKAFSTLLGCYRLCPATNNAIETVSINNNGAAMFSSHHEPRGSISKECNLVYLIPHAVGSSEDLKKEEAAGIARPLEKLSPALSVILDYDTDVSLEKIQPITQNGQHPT
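Agonism was scored from calcium flux recorded over 180 s (1 read/s) after pintool compound addition, following a 10-cycle baseline. Cells were inducible force-coupled HEK293 TREx D1, plated overnight at 30 C and loaded with no-wash calcium dye.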
D1 PAM: enhances dopamine response at the human D1 receptor. P21728. potentiation, % at 10 µM. 360,000 compounds, 0.036% hits. HEK293 TREx D1 cells, calcium flux, dopamine EC20 potentiation; in the data active = potentiation above about 30%; also: 0% is about no effect
DRD3 antagonist: blocks the human D3 dopamine receptor | P35462 | D3R cells, DiscoveRx beta-arrestin luminescence, antagonist mode; hits give low values | max response, negative = inhibition, % | 360,000 compounds, 2.5% hits | AID 652054; in the data active = max response below about -50%; inconclusive = no clear call, values can overlap the other calls; also: % is scaled to controls: 0 for no effect and ±100 for the full control effect
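Cells expressing the human receptor were seeded at 1500 cells/well, incubated overnight at 37 degrees C in 5% CO2, then exposed to library compounds with dopamine controls for 90 minutes at 37 degrees C before luminescent detection.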
DRD3 agonist: D3 dopamine receptor (human) agonism; P35462; D3R DiscoveRx beta-arrestin cells, luminescence, 90 min; max activation, %; 410,000 compounds, 0.58% hits; in the data active = max activation above about 30%; also: 0% is about no effect
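Agonist mode: compounds and dopamine controls were applied to plated cells for 90 min at 37 degrees C after an overnight attachment at 1500 cells/well. Luminescent read-out followed 30 - 60 minutes at room temperature with DiscoveRx detection reagent.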
D1 antag: human D1 dopamine receptor antagonism. P21728. HEK293 TREx D1 cells, calcium flux, dopamine EC80; hits give low values. activity change, negative = inhibition, % at 10 µM. 360,000 compounds, 3.2% hits. AID 504652; in the data active = activity change below about -30%; also: % is scaled to controls: 0 for no effect and ±100 for the full control effect
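Tetracycline-induced HEK293 T-REx cells with force-coupled D1 receptor were loaded with a no-wash calcium dye. Compound was added after a 10 s baseline and read kinetically for 180 s; EC80 dopamine was then added and calcium flux followed another 180 s.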
An asterisk follows results filed as active; ? = inconclusive; / = no result given; ! = repeats disagree. Only some compounds are listed: those with a hit (about 6.1% of all), similar ones and a draw of the others.

SMILES	D1 ag	D1 PAM	DRD3 antagonist	DRD3 agonist	D1 antag
CCOC(=O)C1CCCN(c2c(C(=O)c3ccc(C)cc3)cnc3ccc(OCC)cc23)C1 (stereo unspecified)	-1	1	/	8	15
CC(=O)c1ccc(OCC(O)CN2CCN(c3ccc(F)cc3)CC2)cc1 (stereo unspecified)	4	-1	?	9	-15
CCC(C)NC(=O)CCSc1nc(-c2ccc(OC)cc2)cc(C(F)(F)F)n1 (stereo unspecified)	23	-6	/	2	-3
O=C(CCCCn1c(=O)c2ccccc2n(Cc2ccc(Cl)cc2)c1=O)NCc1ccccc1Cl	4	1	/	-1	1
Cc1ccc(NC(=O)CSc2nc3ccccc3c3nc(CCn4c(C)nc5ccccc54)nn23)cc1F	0	-3	/	-3	0
O=C(COC(=O)C12CC3CC(CC(O)(C3)C1)C2)NCc1ccco1	0	3	/	/	2
O=C(CSc1cn(CCNC(=O)c2c(F)cccc2F)c2ccccc12)Nc1ccc(F)cc1	1	-3	/	9	-6
CN(C)CCn1c(NC(=O)c2ccc(Cl)cc2)nc2ccccc21	0	-6	-57*	-24	5
CC(C)CS(=O)(=O)c1oc(-c2ccc(F)cc2)nc1S(=O)(=O)c1ccccc1	6	0	/	-19	11
CN1CCN(c2ccc(NC(=O)c3cccc(S(=O)(=O)N4CCCC4)c3)cc2)CC1	-1	-12	-17	1	-34*
O=C(NCc1ccco1)c1ccc(Cn2c(SCc3ccc(F)cc3)nc3cccnc32)cc1	15	-3	/	-18	-2
Cc1cc(C)cc(NC(=O)C2CCCN(c3cnccn3)C2)c1 (stereo unspecified)	3	-1	/	6	9
COc1ccccc1NC(=O)c1nn(C)c2c1CS(=O)(=O)c1ccccc1-2	3	-3	/	5	8
N#Cc1ccc(C(=O)NC(=S)NC2CCCCC2)cc1	/	/	-55*	-4	/
O=C(c1ccc(Br)o1)N(Cc1ccccc1)c1ccccn1	4	-19	11	32*	-3
CSc1nsc(NC(=O)OCc2ccc(Cl)cc2)n1	26	-6	-3	-4	-36*
Cc1ccc(CNC(=O)c2ccc3c(c2)nc2n3CCCC2)cc1	0	-1	/	-11	1
CC(=O)N1CCC(N(C(=O)Nc2ccc(C)c(F)c2)C(C)C)CC1	-2	2	/	1	-48*
COCCn1c(CNC(=O)c2ccccc2C)nc2cccnc21	1	-4	/	11	4
C=C(C)c1cccc(C(C)(C)NC(=O)N2CCN(c3ccc(OC)cc3)CC2)c1	0	-7	2	1	-37*
Cc1ccc(-c2nc3scc(CCNC(=O)Cc4ccc(Cl)cc4)n3n2)cc1	1	-1	/	12	-5
O=[N+]([O-])c1ccccc1Nc1ccccc1	3	5	2	-3	-2
O=C(Nc1c(C(=O)N2CCN(c3ccc(F)cc3)CC2)oc2ccccc12)c1c(F)cccc1F	2	-5	/	4	-59*
Cc1cc(C)c(OCCCCN(C)C)c(Br)c1	3	-16	-15	-28	-9
Nc1cc(=O)[nH]c(SCC(=O)Nc2cc(S(=O)(=O)N3CCCCCC3)ccc2Cl)n1	/	/	8	4	/
SMILES	D1 ag	D1 PAM	DRD3 antagonist	DRD3 agonist	D1 antag
CC(C)(Oc1ccc(-c2ccco2)cc1)C(=O)O	4	5	/	/	-46*
CC1(c2ccc([N+](=O)[O-])cc2)NC(=O)N(CC(=O)c2ccc3c(c2)OCO3)C1=O (stereo unspecified)	34*	6	5	-4	-7
CC(CN(C)Cc1ccccc1)OC(=O)c1ccccc1F (stereo unspecified)	2	-8	-10	-4	-9
CCc1nc2ccc(C(=O)Nc3cc(-c4ccccc4)ccc3OC)cn2c1N(C)CCCc1ccccc1	/	/	?	-15	/
N/C(=N\OC(=O)c1ccccc1Br)c1ccc([N+](=O)[O-])cc1	7	-4	-71*	3	-8
CCOC(=O)c1ccc(NC(=O)C2CC(O)CN2S(=O)(=O)c2ccc(C)cc2)cc1 (stereo unspecified)	/	/	-54*	-18	/
Cc1ccc2c(c1)c1c(c(=O)n(-c3cccc(Cl)c3)c(=O)n1CC(=O)Nc1c(C)cccc1C)n2C	-1	2	/	2	6
CCc1ccc(NC(=O)c2ccc(S(=O)(=O)NCc3cccnc3)cc2)cc1	10	/	5	-4	-34*
Cc1cccc(-c2c3c(=O)n(C)c(=O)n(C)c3cn2-c2cc(N)c(Cl)cc2Cl)c1	2	0	/	9	9
Cn1c(=O)c2cc(C(=O)NCCCN3CCN(c4ccc(F)cc4)CC3)sc2c2ccccc21	-1	1	/	-21	-7
Cn1nc(-c2ccccc2F)c2cc(C(=O)N3CCN(c4ccccc4F)CC3)sc21	9	-1	/	51*	-16
Cc1cc(C)c2c(N)c(C(=O)c3ccc(Cl)cc3)sc2n1	0	-11	23	-5	-3
O=C(/C=C/c1ccccc1)NC(NC(=S)Nc1cccc(Cl)c1)C(Cl)(Cl)Cl (stereo unspecified)	6	-2	?	-3	1
O=C(CN1CCc2ccccc2C1)Nc1ccccc1Cl	5	-12	?	8	9
COC(=O)C1=C(C)N(Cc2ccccc2)C(=O)N[C@H]1c1cccs1	2	-7	-55*	-5	-15
CN(CC(=O)Nc1ccccc1Cl)C(=O)Cn1nnc(-c2ccc(F)cc2)n1	1	-3	0	-24	-47*
Cc1ccc(Cl)cc1NC(=O)c1cc2ccccc2cc1O	27	-9	27	36*	-45*
Cc1cc(C)n(-c2nc(SCCN(C)C)c3c4c(sc3n2)CCCC4)n1	11	3	-71*	-16	3
COC(=O)CN1C(=S)N(c2ccc(OC)cc2)C(=O)/C1=C/c1ccc(N2CCOCC2)cc1	33*	-4	-24	2	/
CN(C)CCOC1c2ccccc2C=Cc2ccccc21	/	/	?	-13	/
CCOc1ccc(CNCc2c(C(=O)O)c(C)n(Cc3ccc(C)cc3)c2C)cc1	1	0	/	-9	5
COc1cc2nc(/C=C/c3ccc(N(C)C)cc3)sc2cc1SC	554*	35*	66	23	12
Cc1ccc(C2CC(c3cccs3)=NN2S(=O)(=O)c2ccc(C)cc2)cc1 (stereo unspecified)	7	-1	-11	2	-33*
